Compounds with a hit are over-represented: about 2.2% of the library has one in this group of screens.
KLF5 inh: KLF5 expression inhibitors, primary screen, DLD-1 cells, luminescence; DLD-1 KLF5 promoter-luciferase reporter; inhibition, % at 5 µM; actives 0.23% (n = 290,000); AID 1700, 2009;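 active = inhibition above a per-plate limit of that plate's mean compound inhibition plus 3 SD, cut at about 60% in these data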;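 also: higher means less KLF5 promoter-driven luciferase light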
aSyn UTR inh: MLPCN primary screen, SNCA 5' untranslated region. alpha-synuclein 5'UTR reporter, inhibitor activity. inhibition, % (tested at 7.5 µM). actives 0.82% (n = 300,000). AID 1813, 2009; in the data active = inhibition above about 60%; inconclusive = no clear call, values can overlap the other calls;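 also: H4 neuroglioblastoma cells stably carrying SNCA 5'UTR luciferase fusion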
APP 5UTR inh: inhibitors of APP translation via 5'UTR reporter, primary screen, APP 5'UTR luciferase, SH-SY5Y cells; SH-SY5Y APP 5'UTR-luciferase reporter, luminescence; actives 0.82% (n = 190,000); inhibition, % at 2 µM;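 active = inhibition above a set limit, derived from the sample mean plus 3 SD, cut at about 45% in these data; inconclusive = one replicate passes the limit while the other fails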
IEC-6 tox: cytotoxicity in IEC-6 intestinal epithelial cells, primary screen, cytotoxicity control for KLF5 inhibitor project, cell-based, luminescence; actives 0.78% (n = 290,000); IEC-6 cytotoxicity, luminescence viability; inhibition, % at 5 µM; in the data active = inhibition above about 22%
Ba/F3 V617F tox: reduced viability of JAK2V617F-dependent Ba/F3 cells, primary screen, JAK2V617F inhibitor project, cell-based, Ba/F3 EpoR-JAK2V617F, luminescence; ATP luminescence; inhibition, % at 5.6 µM; actives 1.1% (n = 220,000); AID 1446, 2008;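 active = inhibition above the campaign mean plus 3 SD over all tested compounds, cut at about 24% in these data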;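 also: cytokine-independent growth of Ba/F3 cells driven by EpoR plus mutant JAK2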
BaF3 tox: parental Ba/F3 cell viability inhibition, counter-screen for JAK2V617F inhibitor project, murine pro-B, CellTiter-Glo luminescence; CellTiter-Glo ATP luminescence; inhibition, % at 5.6 µM; actives 1.1% (n = 220,000); AID 1486, 2009;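 active = inhibition above a per-campaign cutoff, the mean inhibition of all tested compounds plus 3 SD, cut at about 27% in these data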
Each line names hits and unclear results; the compound was inactive in the other large screens.

Cc1cn(-c2cc(C(=O)Nc3ccc(C)c(NC(=O)C(=O)c4c[nH]c5ccccc45)c3)cc(C(F)(F)F)c2)cn1	aSyn UTR inh 65.6 (no result: KLF5 inh, APP 5UTR inh, IEC-6 tox, Ba/F3 V617F tox, BaF3 tox)
C=CC(C)(C)c1c(O)c(CC=C(C)C)c(O)c2c(=O)c3ccc(O)c(O)c3oc12	aSyn UTR inh 73 (no result: KLF5 inh, APP 5UTR inh, IEC-6 tox, Ba/F3 V617F tox, BaF3 tox)
CN1/C(=C\C=C2/C(=O)Oc3ccccc3C2=O)C(C)(C)c2ccccc21	none
NC(=S)n1[nH]c(-c2ccc([N+](=O)[O-])cc2)c(N=Nc2ccccc2[N+](=O)[O-])c1=O	BaF3 tox 46 (no result: aSyn UTR inh)
COCCn1c(=O)c2c(nc3n2CC(C)CN3CCc2ccccc2)n(C)c1=O (stereo not drawn)	aSyn UTR inh 67.2 (no result: APP 5UTR inh, Ba/F3 V617F tox, BaF3 tox)
CC(CCc1ccccc1)NC(=O)C1CCN(S(=O)(=O)N2CCOCC2)CC1 (stereo not drawn)	BaF3 tox 91.0
CC1CCCC(NC(=O)COC(=O)CN2C(=O)C3CCCCC3C2=O)C1C (stereo not drawn)	APP 5UTR inh 66.5
OCCN=C1CCCc2c1[nH]c1ccc(Br)cc21	aSyn UTR inh 62.2
Cc1ccc(S(=O)(=O)N2CCN(C(=O)CCC(=O)NCCc3ccc(F)cc3)CC2)cc1	none
Oc1ccccc1C(Nc1nccs1)c1ccc2cccnc2c1O (stereo not drawn)	aSyn UTR inh 77 (no result: APP 5UTR inh)
O=C(CCSc1ccc(Br)cc1)Nc1cccnc1	none
Cc1cc(C)cc(NC(=S)NCCN(C2CCCCC2)C2CCCC2)c1	BaF3 tox 72
Nc1c(C(=O)NCc2ccccc2)sc2nc(N3CCOCC3)c3c(c12)CCCC3	aSyn UTR inh 65
COc1ccc(NC(=O)CCNS(=O)(=O)c2cccc3nsnc23)cc1OC	none
Cc1nc(-c2ccccc2)cn(O)c1=O	BaF3 tox 79
Cc1nc2cc3ccccc3cc2n1C	none
CCc1ccc2nc(NC(=O)Cn3cnc4ccccc4c3=O)sc2c1	Ba/F3 V617F tox 33, BaF3 tox 39
CCc1sc(NS(C)(=O)=O)nc1-c1ccccc1	APP 5UTR inh 50
O=C(/C=C\Nc1ccc2c(c1)OCO2)c1ccccn1	aSyn UTR inh 117.6
N#C/C(=N\Nc1cccc(C(F)(F)F)c1)C(=O)c1ccsc1	BaF3 tox 32 (no result: APP 5UTR inh)
C/C(=N\NC(=O)CSCc1ccccc1Cl)c1cc(O)ccc1O	aSyn UTR inh 62, APP 5UTR inh 54
O=[N+]([O-])c1ccccc1C1Nc2cccc3cccc(c23)N1	Ba/F3 V617F tox 79.0, BaF3 tox 100.1
O=C(c1ccc(Cl)cc1)N1CCCCC(Sc2nnc(-c3ccc4c(c3)OCO4)o2)C1=O (stereo not drawn)	aSyn UTR inh 92
Cc1ccccc1NC(=O)Cc1nc(COC(=O)CSc2ccccc2)cs1	none (no result: APP 5UTR inh, Ba/F3 V617F tox, BaF3 tox)
COc1ccc(NC(=S)/N=C(\N)Nc2nc(C)c3ccc(C)cc3n2)cc1	BaF3 tox 43
O=C(Nc1ccc2c(c1)OCO2)Nc1ccc2c(c1)OCO2	none
O=C(O)c1cccc(Nc2ccncc2[N+](=O)[O-])c1	none (no result: APP 5UTR inh, Ba/F3 V617F tox, BaF3 tox)
O=C(Nc1ccccc1C(=O)O)C1=NN=CC1	none (no result: APP 5UTR inh, Ba/F3 V617F tox, BaF3 tox)
Cc1c(NC(=O)COC(=O)C(c2ccc(Cl)cc2)C(C)C)c(=O)n(-c2ccccc2)n1C (stereo not drawn)	BaF3 tox 97 (no result: APP 5UTR inh)
COc1ccccc1CCN=C(N)NS(=O)(=O)c1ccc(C)c(C)c1	none (no result: APP 5UTR inh, Ba/F3 V617F tox, BaF3 tox)
O=c1c2ccccc2nc(N/N=C/c2c(O)ccc3ccccc23)n1O	aSyn UTR inh 82, APP 5UTR inh 57, Ba/F3 V617F tox 93, BaF3 tox 74
CCCCc1ccc(-c2ccc(Br)cc2O)nc1	none
O=C(CN1C(=O)c2ccccc2S1(=O)=O)c1ccc(OC(F)F)cc1	aSyn UTR inh 86 (no result: APP 5UTR inh, Ba/F3 V617F tox, BaF3 tox)
CC(=O)N1CCN(c2ccc(NC(=O)c3ccc(Br)o3)cc2Cl)CC1	none
CCOc1ccc(C(=O)CSCCC(=O)O)cc1	aSyn UTR inh 68
COc1ccc(C(NC(=O)c2cccnc2)c2cc(Cl)c3cccnc3c2O)cc1OC (stereo not drawn)	aSyn UTR inh 76, APP 5UTR inh 74
COc1ccc(CCNC(=O)CSc2nnc3ccc(-c4ccccn4)nn23)cc1	none (no result: KLF5 inh, APP 5UTR inh, IEC-6 tox, Ba/F3 V617F tox, BaF3 tox)
OCC[C@@H]1C[C@@H](O)[C@H](O)[C@@]2(CCCCO2)O1	none (no result: KLF5 inh, APP 5UTR inh, IEC-6 tox, Ba/F3 V617F tox, BaF3 tox)
O=C(c1ccccc1[N+](=O)[O-])N1CCCN(C(=O)c2ccccc2[N+](=O)[O-])CC1	none
COC(=O)c1ccccc1NC(=O)Nc1c(C)n(C)n(-c2ccccc2)c1=O	none (no result: APP 5UTR inh, Ba/F3 V617F tox, BaF3 tox)
O=C(NNC(=O)c1cc(C(F)(F)F)cc(C(F)(F)F)c1)c1ccc(Cl)cc1	BaF3 tox 62 (no result: APP 5UTR inh)
COc1ccc(Cn2c(SCc3ccc(C)cc3)nc3cc(OC)c(OC)cc3c2=N)cc1Cl	aSyn UTR inh 119
CCCCSc1nnc(-c2ccc(C)cc2)n1C	Ba/F3 V617F tox 31, BaF3 tox 35
CCOc1c(Cl)cc(Cl)cc1CNCCNCCO	none
COc1ccccc1NC(=S)c1ccccc1	none (no result: APP 5UTR inh)
Cc1ccc(C(=O)Nc2cccc(C(F)(F)F)c2)cc1NC(=O)c1nccnc1N	aSyn UTR inh 78 (no result: KLF5 inh, APP 5UTR inh, IEC-6 tox, Ba/F3 V617F tox, BaF3 tox)
Cc1cc(S(=O)(=O)N2CCCOC2CNC(=O)C(=O)NCc2ccco2)ccc1F (stereo not drawn)	none
CNCC(O)Cn1c2c(c3ccccc31)CCCC2 (stereo not drawn)	none
Cc1nn(-c2ccc3ccccc3c2)c(=O)c2ccccc12	none
Cc1c(NC(=O)C23CC4CC(CC(Br)(C4)C2)C3)c(=O)n(-c2ccccc2)n1C	none (no result: APP 5UTR inh, Ba/F3 V617F tox, BaF3 tox)
Cc1nn(-c2ccccc2)c(C)c1NC(=O)COc1ccc([N+](=O)[O-])cc1	none (no result: KLF5 inh, APP 5UTR inh, IEC-6 tox, Ba/F3 V617F tox, BaF3 tox)
CC(=O)/C(N=Nc1c(C)n(C)n(-c2ccccc2)c1=O)=C(\C)O	APP 5UTR inh 79
O=C(CSc1nnnn1C1CCCCC1)Nc1ccc(F)cc1	BaF3 tox 56
Cc1cc(C(=O)CN2C(=O)c3ccccc3S2(=O)=O)c(C)n1-c1ccccc1	aSyn UTR inh 120.1
Cc1ccc(CN2CCN(/N=C/c3ccc(C(=O)O)cc3)CC2)c(C)c1	BaF3 tox 53
CCc1ccc(CCC(=O)Nc2ncc(Cc3ccccc3Cl)s2)o1	APP 5UTR inh 71
CCN(c1ccccc1)S(=O)(=O)c1ccc(OC)c(NC(=O)CN(C)C)c1	BaF3 tox 33
Cn1c(CCNC(=O)c2cc(COc3ccc(F)c(F)c3)on2)nc2ccccc21	none (no result: APP 5UTR inh, Ba/F3 V617F tox, BaF3 tox)
CCn1cc(SCC(=O)NCC2CCCO2)c2ccccc21 (stereo not drawn)	none (no result: KLF5 inh, APP 5UTR inh, IEC-6 tox, Ba/F3 V617F tox, BaF3 tox)
CCC1CCCCN1C(=O)COC(=O)CN(C)S(=O)(=O)c1ccc(NC(C)=O)cc1 (stereo not drawn)	none (no result: KLF5 inh, APP 5UTR inh, IEC-6 tox, Ba/F3 V617F tox, BaF3 tox)
O=c1[nH]c(Cc2cccc(C(F)(F)F)c2)nc2ccccc12	none (no result: APP 5UTR inh, Ba/F3 V617F tox, BaF3 tox)
COc1ccc(NC(=O)Nc2nnc(N3CCC(C)CC3)s2)cc1OC	none
